Inhibition data for 100 compounds are collected here from PubChem BioAssay AID633 (Emory University Molecular Libraries Screening Center, 2007).

Out of some 86,000 compounds screened, about 1,100 (1.3%) were called active. The full list was thinned out, with actives kept by preference. Unmarked numbers belong to inactive results.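 How the source made its calls: active means compounds whose percent inhibition of the receptor-coactivator binding signal exceeds about 50% in the single-dose screen (limit read from the data); inactive means the rest.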

Sequence of Estrogen receptor beta (Homo sapiens) (Q92731 whole entry, looked up, the tested form may be a part): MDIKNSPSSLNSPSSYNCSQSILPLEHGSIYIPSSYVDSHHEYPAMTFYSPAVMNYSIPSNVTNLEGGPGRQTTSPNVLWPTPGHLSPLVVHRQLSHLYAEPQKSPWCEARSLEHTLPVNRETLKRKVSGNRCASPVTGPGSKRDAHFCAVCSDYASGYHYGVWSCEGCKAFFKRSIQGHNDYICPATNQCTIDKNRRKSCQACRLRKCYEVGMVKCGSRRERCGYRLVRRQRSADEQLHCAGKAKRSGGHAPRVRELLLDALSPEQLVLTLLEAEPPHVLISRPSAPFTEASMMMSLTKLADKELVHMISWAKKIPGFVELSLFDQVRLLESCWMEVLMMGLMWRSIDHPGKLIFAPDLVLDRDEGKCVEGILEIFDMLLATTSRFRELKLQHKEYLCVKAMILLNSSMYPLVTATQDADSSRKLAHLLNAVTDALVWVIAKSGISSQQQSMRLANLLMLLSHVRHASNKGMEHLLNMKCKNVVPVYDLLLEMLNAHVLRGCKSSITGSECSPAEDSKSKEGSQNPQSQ

This assay concerns the target Estrogen receptor beta (Homo sapiens) (UniProt Q92731). As to the kind of experiment: inhibitors of ERβ-SRC1 coactivator interaction, primary screen, biochemical, TR-FRET, ERβ LBD, SRC-1 peptide (AID 633).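 Further: 0% = receptor plus peptide wells without compound and 100% = peptide-only wells.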 The following applies: TR-FRET ER-beta LBD / SRC1-Cy5 peptide binding; at 25.6 µM; hits give high values; receptor agonist-loaded with 1 µM estradiol.
One may read the inhibition as the change of the read-out against control, counted positive when it falls. With `Cc1cc2nc(SCCN3CCOCC3)[nH]c2cc1C`, the inhibition was -13.7%.
`COc1cc(OC)c(C(=O)Nc2ccc(N(C)C)cc2)cc1OC`: the inhibition was 97.4% [fluorescence artefact?] (active).
For `CN(c1ccc(C(=O)NCc2ccccn2)cc1)S(C)(=O)=O`, the inhibition was -12.6%.
For the compound `COc1ccc(NC(=O)CSc2nc(NS(=O)(=O)c3ccc(C)cc3)cc(=O)[nH]2)cc1`, the inhibition was -6.84%.
Take `CCOC(=O)C1CSC(CC(=O)Nc2ccc(OCC)cc2)C(=O)N1` (stereo not given): the inhibition is -12.7%.
On to `CCC(C)NC(=O)CSC1=Nc2ccccc2C2=NC(CCC(=O)NCc3ccco3)C(=O)N12` (stereo not given), for which the inhibition was -5.03%.
With `COc1cc(C2CC(=O)c3cnc(NC(C)=O)nc3C2)cc(OC)c1OC` (stereo not given), the inhibition is -3.76%.
Take `CCN1CCc2c(C#N)c(NCc3ccccc3)nc(NCCO)c2C1`: the inhibition is -0.53%.
Take `CS(=O)(=O)N(CC(=O)NCc1ccco1)c1ccc2c(c1)OCO2`: the inhibition is 44.3%.
In the case of `COC(=O)c1[nH]c2ccccc2c1NC(=O)CN1CCCc2ccccc21` it was 58.4% [fluorescence artefact?] (active); in that of `O=C(CN1CCSCC1)N/N=C/c1ccc(F)cc1F`, 12.6%.
Take `Cc1nc2ccc(C(=O)N3CCN(c4ccccc4)CC3)cc2s1`: the inhibition is -22%.
In the case of `COC(=O)c1ccc(CSc2ccc3nnc(-c4ccccc4)n3n2)o1`, the inhibition is -3.95%.
`CC(c1ccco1)N(C(=O)Nc1ccccc1)C1CCCCC1` (stereo not given): the inhibition was 0.39%.
For the compound `CC(=O)Nc1ccc(S(=O)(=O)N2CCN(C(=O)c3ccccc3F)CC2)cc1`, the inhibition was -9.27%.
Then `COc1ccc2[nH]c3ccc(OC)cc3c2c1`, with 1.96%; and `c1ccc2[nH]c(NCCN3CCOCC3)nc2c1`, with -3.02%; and `Cn1nc(-c2ccccc2)c(CSc2cccc(Cl)c2)c1Cl`, with -3.81%.
Regarding `Cc1ccc2nc(S(=O)(=O)O)[nH]c2c1`, the inhibition was 3.08%.
Turning to `CCN(CC)CCn1c2ccc(Cl)cc2c2nc(C)sc21`, the inhibition was -0.33%.
As to `COc1ccc(C(C#N)Nc2ccccc2C)cc1` (stereo not given), the inhibition was -1.62%.
For `Cn1nnnc1SCC(=O)Nc1ccccc1C(=O)NC1CC1`, the inhibition is -5.32%.
Then `COc1cccc(NS(=O)(=O)c2ccc3[nH]cc(C(=O)NCCCOC(C)C)c(=O)c3c2)c1`, with 19.5%.
Take `O=C(/C=C/c1ccc(Cl)cc1Cl)c1cccnc1`: the inhibition is 23.9%.
In the case of `Cc1ccc(SC(=O)COc2ccc(C)c(C)c2)cc1` it was -2.52%; in that of `O=C(NCc1ccco1)c1cnn2c(C(F)(F)F)cc(-c3ccco3)nc12`, 5.47%.
Consider `Brc1ccc(-c2nnc(-c3ccccc3)o2)o1`, for which the inhibition was 60.6% [fluorescence artefact?] (active).
As for `COC(=O)c1[nH]c2cccc(C)c2c1NC(=O)CN1CCCc2ccccc21`, the inhibition is 34.3%.
Regarding `COc1ccccc1/C=C/C1=NC(=C\N(C)C)/C(=O)O1`, the inhibition is 1.45%.
As for `COc1ccccc1-c1nc(C#N)c(N2CCC(C(N)=O)CC2)o1`, the inhibition is -16.6%.
As for `Cn1c(NN)nc2sc3c(c2c1=O)CCC3`, the inhibition was -7.13%.
Consider `C1=C(N2CCOCC2)/C(=C/c2nc3ccccc3[nH]2)CC1`, for which the inhibition was 72.1% (active).
Regarding `CCOc1ccc(Nc2oc(Cc3ccccc3)nc2C#N)cc1`, the inhibition was -1.53%.
For `O=C(NCC(=O)N(Cc1cccs1)C(C(=O)NC1CCCCC1)c1ccco1)c1cccs1` (stereo not given), the inhibition was 6.36%.
Regarding `COc1ccc(N2C(=O)C3CCCN3C2c2cccc(OC)c2)cc1` (stereo not given), the inhibition was -7%.
Turning to `O=C(Cn1nnc(-c2ccc3c(c2)OCO3)n1)NCc1ccco1`, the inhibition is 50.1% (active).
In the case of `CCOC(=O)N1CCN(C(=O)c2cc3c(ccc4ccccc43)oc2=O)CC1`, the inhibition was 23.4%.
`Cc1ccc(Cc2cncc(O)c2)cc1S(=O)(=O)O`: the inhibition is 54.6% (active).
On to `Cc1nc2ccc(C(=O)O)cc2[nH]1`, for which the inhibition is 56.8% (active).
With `COc1ccccc1NC(=O)CSc1nnc(C)n1CC1CCCO1` (stereo not given), the inhibition is -11.8%.
Turning to `C=CCn1c(SCC(=O)/C(C#N)=C(\C)N)nc2sc(C)c(C)c2c1=O`, the inhibition is 16.2%.
On to `O=C(c1cc2c(s1)CCC2)N1CCN(c2ccccc2)CC1`, for which the inhibition was 50.6% (active).
For `C=CCn1c(=O)c2ccccc2n2c(SCC(=O)N3CCCc4ccccc43)nnc12`, the inhibition is -1.59%.
Take `Cc1nnc(SC(C)C(=O)Nc2ccc(S(=O)(=O)NC3CCCCC3)cc2)s1` (stereo not given): the inhibition is 17.8%.
In the case of `CCN1CCN(C(c2cccnc2)c2cc(Cl)c3cccnc3c2O)CC1` (stereo not given) it was 72.4% [fluorescence artefact?] (active); in that of `O=C1CSC2=NCN(c3ccccc3)CN12`, -6.24%; in that of `O/N=C1\CC2(Cc3nonc31)OCCO2`, 23%.
Turning to `COc1ccc(-n2c(SCC(=O)Nc3sc4c(c3C#N)CCCC4)nnc2-c2ccc(O)cc2)cc1`, the inhibition is 60.9% [fluorescence artefact?] (active).
For `C=C(C)Cn1c(SCC(=O)NCc2ccco2)nc2sc3c(c2c1=O)CCC3`, the inhibition is 9.18%.
In the case of `Cc1cccc(-n2c(Cc3cc(=O)[nH]c(=O)[nH]3)nnc2SC(C)C)c1` it was 51.8% [fluorescence artefact?] (active); in that of `COc1cccc(-c2nn(C)c3sc(C(=O)N4CCN(c5ccccc5)CC4)cc23)c1`, 10.8%; in that of `CCNCc1cc2cc(C)ccc2[nH]c1=O`, -8.3%.
For the compound `CS(=O)(=O)N(CC(=O)Nc1ccc(Cl)c(Cl)c1)C1CCCCC1`, the inhibition was -2.05%.
Regarding `CCOc1cc(N2CCOCC2)c(OCC)cc1NC(=O)COc1cccc2cccnc12`, the inhibition is 61.6% [fluorescence artefact?] (active).
Take `O=C(NCc1ccccn1)c1cc2ccccc2oc1=O`: the inhibition was -2.55%.
Then `ON=C1/C(=N\O)CC2(C/C1=N/O)OCCO2`, with 60.3% (active); and `CCOc1ccccc1C(=O)NC1CC2CCCC(C1)N2Cc1ccccc1` (stereo not given), with 5.21%; and `N#CC1=C(N)N(c2ccccc2)C2=C(C(=O)CCC2)C1c1ccccc1` (stereo not given), with -5.84%.
With `Cc1c(Br)cc(C(=O)N2CCCCCC2)c(C)c1C`, the inhibition is -18.4%.
On to `COc1ccc(Cc2nnc(NC(=O)Cc3cccs3)s2)cc1`, for which the inhibition is 92% (active).
Take `C=CCc1ccc(OCCOc2cccc(/C=N/n3cnnc3)c2)c(OC)c1`: the inhibition is -5.22%.
Take `CC(Sc1nc2ccccc2c(=O)n1Cc1ccco1)C(=O)c1ccccc1` (stereo not given): the inhibition is -2.69%.
`CC(CO)N1CCS(=O)(=O)CC1` (stereo not given): the inhibition was -15%.
For `O=C(NCc1ccco1)c1ccc(Cn2c(=O)c3sccc3n(Cc3ccc(F)cc3)c2=O)cc1`, the inhibition is 18.4%.
`COC(=O)C1=C(C(=O)c2ccc(C)cc2)C(c2ccccc2)n2nnnc2N1` (stereo not given): the inhibition is -1.03%.
With `O=C(COC(=O)C12CC3CC(CC(C3)C1)C2)NCc1ccco1`, the inhibition was 13.8%.
In the case of `Oc1ccc(-c2csc(Nc3cccnc3)n2)cc1`, the inhibition was 2.46%.
Consider `COc1ccc(-c2cn3ccsc3n2)cc1`, for which the inhibition is 68% (active).
Consider `Cc1nc2c(c(=O)n1Cc1ccco1)c1nc3ccccc3nc1n2Cc1ccccc1`, for which the inhibition was 59.7% [fluorescence artefact?] (active).
As for `CC1=C(C(=O)Nc2ccccc2)C(c2ccco2)C(C#N)=C(SCC(N)=O)N1` (stereo not given), the inhibition was -2.8%.
Consider `COc1ccc(CCNS(=O)(=O)c2ccc(Cl)s2)cc1OC`, for which the inhibition was -8.93%.
For `CCOc1cccc(NC(=O)Cn2nc(-c3ccc4c(c3)OCCO4)ccc2=O)c1`, the inhibition was 0.68%.
Then `Cc1ccc(NC(=S)NC(NC(=O)Cc2cccc3ccccc23)C(Cl)(Cl)Cl)cc1` (stereo not given), with 40.2%; and `c1ccc(Nc2nc(N3CCOCC3)c3ccccc3n2)cc1`, with -6.49%; and `Cc1nn(C)cc1CNC(=O)Nc1ccc(Cl)cc1`, with -6.02%.
For the compound `COC(=O)c1c(NC(=O)CSc2nncs2)sc2c1CCCCC2`, the inhibition was 10.9%.
In the case of `COC(=O)c1cccc(N(C(=O)c2ccco2)C(C(=O)NC2CCCC2)c2ccco2)c1` (stereo not given), the inhibition is -14.4%.
With `O=C1C2C3C=CC(C4CC34)C2C(=O)N1/N=C/c1ccc(-c2ccccc2[N+](=O)[O-])o1` (stereo not given), the inhibition was 2.95%.
Then `COC(=O)c1cccc(NC(=O)CSc2nc(C)cc(=O)[nH]2)c1`, with 50.1% [fluorescence artefact?] (active); and `COCCCn1c2nc3ccccc3nc2c2c(=O)n(Cc3ccc(Cl)cc3)c(C)nc21`, with 12.9%; and `Cc1cc(=O)oc2cc(OCC3CC(c4ccccc4Cl)=NO3)ccc12` (stereo not given), with -1.82%.
`N#Cc1c(NC(=O)CSc2nc3ccccc3c(=O)n2Cc2ccco2)sc2c1CCCC2`: the inhibition is 50.4% [fluorescence artefact?] (active).
In the case of `CCOc1cc(NC(=O)c2ccco2)c(OCC)cc1NC(=O)COc1ccccc1` it was 48.5%.
Consider `CCOC(=O)c1[nH]c2ccc(OC)cc2c1NC(=O)CCN1CCN(Cc2ccccc2)CC1`, for which the inhibition is 5.39%.
Then `Cc1ccc(S(=O)(=O)NC(=O)COc2ccccc2C)cc1`, with 8.77%.
In the case of `COc1ccc(Cc2nnc(NS(=O)(=O)Cc3ccccc3)s2)cc1`, the inhibition was 39.9%.
For the compound `CCC(C(=O)NCc1ccc(OC)cc1)n1nc(C)n2c(cc3occc32)c1=O` (stereo not given), the inhibition was -7.78%.
Regarding `COc1ccc(CCn2c(=N)c(C(=O)NCc3ccco3)cc3c(=O)n4cccc(C)c4nc32)cc1`, the inhibition is 48.1%.
In the case of `CCOC(=O)CSc1nc2sc3c(c2c(=O)[nH]1)CC(C)(C)OC3`, the inhibition was -8.89%.
Regarding `CCCCc1nnc(NC(=O)CSc2nc(C)cc(=O)[nH]2)s1`, the inhibition is 27.8%.
Regarding `Cc1cc(C)cc(N(CC(=O)N2CC=C(c3ccccc3)CC2)S(=O)(=O)c2c(C)noc2C)c1`, the inhibition is -1.97%.
In the case of `CCCCOc1ccc(C(=O)NCc2ccncc2)cc1`, the inhibition was 0.29%.
In the case of `Oc1ccc(CNc2ccccc2O)cc1`, the inhibition is 52.5% [fluorescence artefact?] (active).
For `O=C(NCc1cn2ccsc2n1)Nc1ccc(Cl)cc1`, the inhibition was -3.46%.
In the case of `CC(C)C(=O)NC(NC(=S)NC1CCS(=O)(=O)C1)C(Cl)(Cl)Cl` (stereo not given), the inhibition is 14.7%.
Take `Cc1cc(S(=O)(=O)NC2CCCCC2)ccc1OCC(=O)NCc1cccnc1`: the inhibition was -4.71%.
Take `CC(C)(C)C1CCc2c(sc3nc(SCC(N)=O)nc(N)c23)C1` (stereo not given): the inhibition is -6.07%.
For the compound `CCN(CC)CC(=O)c1c[nH]c2ccc(OC)cc12`, the inhibition is -8.33%.
Turning to `CCOC(=O)N1CCN(C(c2cccnc2)c2ccc3cccnc3c2O)CC1` (stereo not given), the inhibition was 58% [fluorescence artefact?] (active).
Take `COC(=O)c1ccc(NC(=O)CSc2nnc(-c3ccncc3)n2C)cc1`: the inhibition is -13.7%.
